# Data published in article PMC7862700, “An all-to-all approach to the identification of sequence-specific readers for epigenetic DNA modifications on cytosine”.
# Columns and labels:
# Assay in all cases: DAPPL (digital affinity profiling via proximity ligation, sequencing); 10 mM Tris-HCl pH 7.5, 50 mM NaCl, 1 mM DTT, 4% glycerol, room temperature, 30 min; GST-TFs on glutathione beads, 16-mer random dsDNA library, 0.1% formaldehyde crosslink after washing; high values mean tight binding
# Details in all cases: protein: recombinant; tags: N-terminal GST; dsDNA, one strand shown
# [1] = molecular target: T1, ELK1 (Homo sapiens, UniProt P19419 1-428)
# T1 sequence: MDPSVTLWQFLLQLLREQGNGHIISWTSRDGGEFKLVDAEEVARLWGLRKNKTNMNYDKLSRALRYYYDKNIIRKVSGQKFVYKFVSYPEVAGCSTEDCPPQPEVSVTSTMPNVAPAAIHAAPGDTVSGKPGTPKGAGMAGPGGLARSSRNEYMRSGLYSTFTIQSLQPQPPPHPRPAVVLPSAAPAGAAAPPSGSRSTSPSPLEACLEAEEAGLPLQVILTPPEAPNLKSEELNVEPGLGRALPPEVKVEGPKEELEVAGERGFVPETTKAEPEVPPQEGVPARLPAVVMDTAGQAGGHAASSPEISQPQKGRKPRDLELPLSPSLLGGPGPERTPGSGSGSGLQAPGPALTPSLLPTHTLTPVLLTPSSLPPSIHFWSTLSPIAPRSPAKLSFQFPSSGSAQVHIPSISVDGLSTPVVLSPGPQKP
# Outline: (§1)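 A tag-only sample was pooled with DNA-barcoded human transcription factors that had been expressed in yeast as GST fusions and captured on glutathione beads. The pools were incubated for 30 min at room temperature with 200 nmole of a random double-stranded 16-mer DNA library in Tris/NaCl/DTT/glycerol buffer, then washed, crosslinked with 0.1% formaldehyde, proximity-ligated (BsaI/T4 ligase, 1 h, 37 °C), PCR-amplified and sequenced on an Illumina NextSeq500. Binding signal is each hexamer's read frequency for a factor divided by its frequency for the tag-only sample.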
# [2] = molecular target: T2, GABPA (Homo sapiens, UniProt Q06546 1-454)
# T2 sequence: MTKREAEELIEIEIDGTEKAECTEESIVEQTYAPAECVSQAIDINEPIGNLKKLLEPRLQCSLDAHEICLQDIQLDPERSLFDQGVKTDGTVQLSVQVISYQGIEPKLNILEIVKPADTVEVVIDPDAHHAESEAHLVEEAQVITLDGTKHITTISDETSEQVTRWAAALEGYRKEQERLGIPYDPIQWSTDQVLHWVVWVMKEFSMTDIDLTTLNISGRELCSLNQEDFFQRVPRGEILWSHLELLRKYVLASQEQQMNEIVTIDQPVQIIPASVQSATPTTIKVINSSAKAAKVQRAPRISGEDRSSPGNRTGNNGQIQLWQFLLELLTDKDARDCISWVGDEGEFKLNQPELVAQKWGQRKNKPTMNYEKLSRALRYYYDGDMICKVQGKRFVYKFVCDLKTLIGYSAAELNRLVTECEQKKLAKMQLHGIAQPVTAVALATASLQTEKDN
# Outline: as §1
# [3] = molecular target: T3, ERG (Homo sapiens, UniProt P11308 1-479)
# T3 sequence: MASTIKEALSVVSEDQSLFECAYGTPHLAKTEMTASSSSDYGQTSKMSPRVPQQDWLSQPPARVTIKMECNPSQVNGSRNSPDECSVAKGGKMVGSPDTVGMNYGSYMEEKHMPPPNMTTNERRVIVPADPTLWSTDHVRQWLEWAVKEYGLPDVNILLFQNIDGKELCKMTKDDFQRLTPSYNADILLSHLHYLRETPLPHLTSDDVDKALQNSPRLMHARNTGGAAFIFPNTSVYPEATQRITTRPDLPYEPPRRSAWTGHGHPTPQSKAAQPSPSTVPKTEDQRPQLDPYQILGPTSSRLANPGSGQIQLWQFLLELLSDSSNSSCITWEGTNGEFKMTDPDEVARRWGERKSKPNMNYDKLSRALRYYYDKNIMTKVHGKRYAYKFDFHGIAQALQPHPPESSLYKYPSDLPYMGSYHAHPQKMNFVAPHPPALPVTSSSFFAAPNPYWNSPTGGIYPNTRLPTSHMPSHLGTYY
# Outline: as §1
# [4] = molecular target: ELF1 (Homo sapiens, UniProt P32519 1-619)
# Outline: as §1
# [5] = molecular target: T4, EHF (Homo sapiens, UniProt Q9NZC4 1-300)
# T4 sequence: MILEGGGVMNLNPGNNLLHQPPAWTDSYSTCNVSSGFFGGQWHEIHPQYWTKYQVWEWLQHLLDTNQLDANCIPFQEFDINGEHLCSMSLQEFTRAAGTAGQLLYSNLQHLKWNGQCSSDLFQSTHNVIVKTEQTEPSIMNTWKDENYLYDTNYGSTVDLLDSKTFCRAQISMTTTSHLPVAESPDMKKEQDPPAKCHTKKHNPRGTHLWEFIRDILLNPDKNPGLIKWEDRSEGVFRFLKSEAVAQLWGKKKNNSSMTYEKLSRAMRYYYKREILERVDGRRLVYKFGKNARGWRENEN
# Outline: as §1
# [6] = molecular target: SPIB (Homo sapiens, UniProt Q01892 1-262)
# Outline: as §1
# [7] = molecular target: T5, FEV (Homo sapiens, UniProt Q99581 1-238)
# T5 sequence: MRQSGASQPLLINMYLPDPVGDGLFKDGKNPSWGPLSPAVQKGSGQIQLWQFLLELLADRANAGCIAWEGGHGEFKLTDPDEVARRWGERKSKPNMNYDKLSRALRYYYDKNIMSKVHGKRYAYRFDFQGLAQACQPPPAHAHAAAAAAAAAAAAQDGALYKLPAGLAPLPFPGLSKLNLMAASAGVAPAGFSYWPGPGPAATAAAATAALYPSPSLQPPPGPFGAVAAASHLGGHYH
# Outline: as §1
# [8] = molecular target: ETV5 (Homo sapiens, UniProt P41161 1-510)
# Outline: as §1
# [9] = molecular target: ELF4 (Homo sapiens, UniProt Q99607 1-663)
# Outline: as §1
# [10] = molecular target: T6, ELK4 (Homo sapiens, UniProt P28324-2 1-405)
# T6 sequence: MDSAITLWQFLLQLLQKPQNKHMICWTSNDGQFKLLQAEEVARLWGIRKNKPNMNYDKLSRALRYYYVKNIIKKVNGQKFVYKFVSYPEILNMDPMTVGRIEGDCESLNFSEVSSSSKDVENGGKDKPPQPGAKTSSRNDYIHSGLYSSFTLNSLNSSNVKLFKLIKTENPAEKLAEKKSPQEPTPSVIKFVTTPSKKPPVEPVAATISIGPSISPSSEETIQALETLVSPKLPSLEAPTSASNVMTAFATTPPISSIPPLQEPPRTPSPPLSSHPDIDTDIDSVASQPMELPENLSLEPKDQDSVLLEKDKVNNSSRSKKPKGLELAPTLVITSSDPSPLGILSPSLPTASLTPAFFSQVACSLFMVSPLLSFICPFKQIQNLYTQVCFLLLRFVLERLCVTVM
# Outline: as §1
# [11] = molecular target: T7, ETV2 (Homo sapiens, UniProt O00321 1-342)
# T7 sequence: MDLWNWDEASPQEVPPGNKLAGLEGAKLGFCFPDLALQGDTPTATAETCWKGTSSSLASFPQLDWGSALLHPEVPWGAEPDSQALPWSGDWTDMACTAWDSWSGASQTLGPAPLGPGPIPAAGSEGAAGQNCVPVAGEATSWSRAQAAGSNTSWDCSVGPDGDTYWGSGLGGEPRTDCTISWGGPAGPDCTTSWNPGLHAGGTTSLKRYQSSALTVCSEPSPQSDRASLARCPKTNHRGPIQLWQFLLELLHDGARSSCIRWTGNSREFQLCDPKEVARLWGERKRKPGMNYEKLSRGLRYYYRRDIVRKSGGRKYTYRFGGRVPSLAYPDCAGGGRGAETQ
# Outline: as §1
# [12] = molecular target: T8, ELF3 (Homo sapiens, UniProt P78545 1-371)
# T8 sequence: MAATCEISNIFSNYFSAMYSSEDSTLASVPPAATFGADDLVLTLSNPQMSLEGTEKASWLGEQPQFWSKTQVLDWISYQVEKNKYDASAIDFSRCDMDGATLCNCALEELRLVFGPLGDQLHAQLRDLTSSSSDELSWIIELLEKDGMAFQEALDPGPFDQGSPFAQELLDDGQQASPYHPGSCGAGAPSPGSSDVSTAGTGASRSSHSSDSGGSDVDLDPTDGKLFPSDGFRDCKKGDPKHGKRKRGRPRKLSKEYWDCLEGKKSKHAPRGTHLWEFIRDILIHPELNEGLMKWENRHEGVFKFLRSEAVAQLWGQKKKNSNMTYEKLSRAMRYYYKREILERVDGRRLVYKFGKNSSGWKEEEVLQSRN
# Outline: as §1
# [13] = molecular target: ETV1 (Homo sapiens, UniProt P50549 1-477)
# Outline: as §1
# [14] = molecular target: T9, ETV3L (Homo sapiens, UniProt Q6ZN32 1-361)
# T9 sequence: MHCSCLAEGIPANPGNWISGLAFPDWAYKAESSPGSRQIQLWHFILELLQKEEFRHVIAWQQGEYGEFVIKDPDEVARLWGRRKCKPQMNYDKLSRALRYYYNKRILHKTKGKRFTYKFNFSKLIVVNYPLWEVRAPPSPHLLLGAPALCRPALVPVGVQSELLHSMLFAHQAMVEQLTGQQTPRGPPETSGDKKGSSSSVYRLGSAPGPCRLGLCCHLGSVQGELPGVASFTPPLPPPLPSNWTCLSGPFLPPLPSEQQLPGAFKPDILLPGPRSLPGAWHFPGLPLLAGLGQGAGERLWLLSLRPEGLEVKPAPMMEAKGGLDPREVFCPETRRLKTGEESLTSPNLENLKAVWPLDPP
# Outline: as §1
# [15] = molecular target: T10, ETS2 (Homo sapiens, UniProt P15036 1-469)
# T10 sequence: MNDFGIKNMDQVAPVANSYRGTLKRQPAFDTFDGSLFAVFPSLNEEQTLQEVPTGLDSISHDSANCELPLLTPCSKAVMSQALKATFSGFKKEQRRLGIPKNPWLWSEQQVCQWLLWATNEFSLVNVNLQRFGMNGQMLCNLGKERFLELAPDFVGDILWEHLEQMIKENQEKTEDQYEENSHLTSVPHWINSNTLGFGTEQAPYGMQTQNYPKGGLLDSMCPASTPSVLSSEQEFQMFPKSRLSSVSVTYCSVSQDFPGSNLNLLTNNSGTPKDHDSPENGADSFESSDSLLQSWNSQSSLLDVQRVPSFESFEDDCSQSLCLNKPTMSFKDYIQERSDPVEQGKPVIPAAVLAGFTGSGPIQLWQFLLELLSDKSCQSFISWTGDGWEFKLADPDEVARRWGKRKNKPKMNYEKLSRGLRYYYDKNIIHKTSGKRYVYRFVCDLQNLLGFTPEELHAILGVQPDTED
# Outline: as §1
# [16] = molecular target: T11, SPDEF (Homo sapiens, UniProt O95238 1-335)
# T11 sequence: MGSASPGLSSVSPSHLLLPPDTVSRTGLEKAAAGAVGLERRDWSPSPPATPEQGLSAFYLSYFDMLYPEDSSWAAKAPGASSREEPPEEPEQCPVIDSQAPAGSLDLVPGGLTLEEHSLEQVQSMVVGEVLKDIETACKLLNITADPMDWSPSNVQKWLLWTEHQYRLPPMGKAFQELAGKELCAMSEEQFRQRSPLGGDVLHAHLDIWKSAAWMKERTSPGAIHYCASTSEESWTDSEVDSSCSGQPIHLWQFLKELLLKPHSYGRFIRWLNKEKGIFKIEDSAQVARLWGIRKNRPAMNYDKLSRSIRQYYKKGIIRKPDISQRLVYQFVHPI
# Outline: as §1
# [17] = molecular target: T12, ETV7 (Homo sapiens, UniProt Q9Y603 1-341)
# T12 sequence: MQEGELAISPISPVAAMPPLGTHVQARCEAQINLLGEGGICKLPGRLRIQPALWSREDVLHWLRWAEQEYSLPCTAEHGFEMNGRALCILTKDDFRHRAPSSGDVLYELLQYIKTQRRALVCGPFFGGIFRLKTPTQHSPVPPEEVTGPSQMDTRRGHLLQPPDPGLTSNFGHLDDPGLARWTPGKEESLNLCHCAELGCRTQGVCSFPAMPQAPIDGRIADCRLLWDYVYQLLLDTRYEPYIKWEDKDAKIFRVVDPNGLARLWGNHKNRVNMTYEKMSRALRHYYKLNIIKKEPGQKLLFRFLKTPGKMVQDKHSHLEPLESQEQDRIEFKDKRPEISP
# Outline: as §1
# [18] = molecular target: T13, ETV3 (Homo sapiens, UniProt P41162-2 1-143)
# T13 sequence: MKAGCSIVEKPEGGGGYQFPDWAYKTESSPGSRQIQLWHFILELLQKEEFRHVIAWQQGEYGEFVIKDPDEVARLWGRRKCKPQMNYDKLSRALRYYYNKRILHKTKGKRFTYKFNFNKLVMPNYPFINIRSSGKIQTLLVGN
# Outline: as §1
# [19] = molecular target: ETV6 (Homo sapiens, UniProt P41212 1-452)
# Outline: as §1
# Chain of ELF4 (Q99607 whole entry): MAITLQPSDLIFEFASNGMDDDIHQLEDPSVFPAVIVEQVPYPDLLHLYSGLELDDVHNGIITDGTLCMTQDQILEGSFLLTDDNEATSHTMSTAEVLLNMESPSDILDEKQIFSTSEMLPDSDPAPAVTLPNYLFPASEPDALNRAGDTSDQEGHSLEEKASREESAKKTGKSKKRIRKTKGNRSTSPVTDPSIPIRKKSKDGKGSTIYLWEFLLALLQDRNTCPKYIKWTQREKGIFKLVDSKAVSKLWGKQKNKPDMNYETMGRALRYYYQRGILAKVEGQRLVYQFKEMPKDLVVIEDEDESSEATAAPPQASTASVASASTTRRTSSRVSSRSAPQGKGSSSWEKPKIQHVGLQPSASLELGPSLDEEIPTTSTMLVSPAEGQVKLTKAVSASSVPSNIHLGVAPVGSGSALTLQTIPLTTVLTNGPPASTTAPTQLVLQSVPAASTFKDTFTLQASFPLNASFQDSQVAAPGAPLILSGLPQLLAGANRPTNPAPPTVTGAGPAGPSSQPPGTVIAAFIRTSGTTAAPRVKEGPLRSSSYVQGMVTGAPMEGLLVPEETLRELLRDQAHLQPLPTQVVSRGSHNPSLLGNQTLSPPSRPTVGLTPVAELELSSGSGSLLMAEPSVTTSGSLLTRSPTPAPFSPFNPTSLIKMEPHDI
# Chain of ELF1 (P32519 whole entry): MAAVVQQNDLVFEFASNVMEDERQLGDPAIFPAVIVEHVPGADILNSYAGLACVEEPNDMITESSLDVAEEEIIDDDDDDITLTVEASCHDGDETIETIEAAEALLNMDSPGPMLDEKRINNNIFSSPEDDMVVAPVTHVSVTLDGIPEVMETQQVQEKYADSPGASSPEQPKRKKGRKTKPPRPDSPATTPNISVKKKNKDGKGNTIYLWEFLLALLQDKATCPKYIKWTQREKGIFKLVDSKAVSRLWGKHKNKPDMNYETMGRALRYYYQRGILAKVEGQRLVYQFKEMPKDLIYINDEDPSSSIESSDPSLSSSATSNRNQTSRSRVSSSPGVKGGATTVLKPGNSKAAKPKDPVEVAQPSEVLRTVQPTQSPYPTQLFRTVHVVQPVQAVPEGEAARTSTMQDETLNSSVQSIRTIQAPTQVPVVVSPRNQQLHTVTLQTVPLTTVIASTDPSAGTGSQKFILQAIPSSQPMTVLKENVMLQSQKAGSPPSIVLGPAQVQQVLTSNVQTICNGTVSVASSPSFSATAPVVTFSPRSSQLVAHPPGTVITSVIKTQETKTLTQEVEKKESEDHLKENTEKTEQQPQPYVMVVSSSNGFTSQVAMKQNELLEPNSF
# Chain of ETV5 (P41161 whole entry): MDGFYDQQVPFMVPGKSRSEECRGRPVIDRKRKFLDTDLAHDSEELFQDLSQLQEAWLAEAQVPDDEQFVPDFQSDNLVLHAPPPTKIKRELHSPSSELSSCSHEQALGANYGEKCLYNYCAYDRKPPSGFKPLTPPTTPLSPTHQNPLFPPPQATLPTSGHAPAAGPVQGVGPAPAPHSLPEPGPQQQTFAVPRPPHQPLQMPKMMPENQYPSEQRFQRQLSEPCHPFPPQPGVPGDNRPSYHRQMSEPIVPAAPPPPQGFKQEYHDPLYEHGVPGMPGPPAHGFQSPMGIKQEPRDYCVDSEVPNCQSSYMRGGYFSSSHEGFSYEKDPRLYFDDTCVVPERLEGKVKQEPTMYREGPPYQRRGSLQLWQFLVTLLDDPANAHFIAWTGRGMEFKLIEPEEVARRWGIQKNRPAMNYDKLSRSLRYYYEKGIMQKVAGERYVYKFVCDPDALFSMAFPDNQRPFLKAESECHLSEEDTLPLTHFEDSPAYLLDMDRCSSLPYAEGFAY
# Chain of ETV1 (P50549 whole entry): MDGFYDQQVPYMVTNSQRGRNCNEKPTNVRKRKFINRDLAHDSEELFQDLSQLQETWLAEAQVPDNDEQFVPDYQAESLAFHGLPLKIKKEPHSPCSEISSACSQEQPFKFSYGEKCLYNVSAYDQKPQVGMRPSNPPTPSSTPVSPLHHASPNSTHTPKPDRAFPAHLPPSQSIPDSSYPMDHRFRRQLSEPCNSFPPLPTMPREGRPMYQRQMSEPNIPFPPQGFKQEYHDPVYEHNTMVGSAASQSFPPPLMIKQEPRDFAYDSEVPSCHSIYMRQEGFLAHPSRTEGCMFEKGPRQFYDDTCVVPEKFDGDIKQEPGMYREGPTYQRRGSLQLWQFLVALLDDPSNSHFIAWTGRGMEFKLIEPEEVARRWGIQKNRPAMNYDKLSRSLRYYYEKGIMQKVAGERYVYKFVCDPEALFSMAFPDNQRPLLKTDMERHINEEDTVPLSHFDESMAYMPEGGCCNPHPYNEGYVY
# Chain of ETV6 (P41212 whole entry): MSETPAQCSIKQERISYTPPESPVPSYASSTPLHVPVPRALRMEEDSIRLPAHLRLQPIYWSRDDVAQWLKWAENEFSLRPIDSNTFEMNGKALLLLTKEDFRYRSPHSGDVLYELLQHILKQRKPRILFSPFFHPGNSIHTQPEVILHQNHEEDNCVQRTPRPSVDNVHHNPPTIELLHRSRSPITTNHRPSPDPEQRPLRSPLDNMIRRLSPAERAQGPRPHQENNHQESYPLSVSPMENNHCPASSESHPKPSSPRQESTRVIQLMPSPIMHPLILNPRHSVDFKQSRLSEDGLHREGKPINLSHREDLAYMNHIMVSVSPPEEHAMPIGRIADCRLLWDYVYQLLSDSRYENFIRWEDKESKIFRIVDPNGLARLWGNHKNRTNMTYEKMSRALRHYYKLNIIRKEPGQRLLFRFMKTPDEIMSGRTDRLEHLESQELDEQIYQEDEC
# Chain of SPIB (Q01892 whole entry): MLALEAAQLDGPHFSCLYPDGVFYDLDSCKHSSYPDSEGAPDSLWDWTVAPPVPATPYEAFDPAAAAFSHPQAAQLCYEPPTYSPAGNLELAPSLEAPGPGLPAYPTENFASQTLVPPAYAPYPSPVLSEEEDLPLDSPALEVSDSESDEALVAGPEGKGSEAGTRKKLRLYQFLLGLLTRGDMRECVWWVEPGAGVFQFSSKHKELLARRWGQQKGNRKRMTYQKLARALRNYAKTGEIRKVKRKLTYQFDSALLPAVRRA
sequence,measurement,setting,value
CGCCTG,binding signal,[1],"1.17 fold enrichment (6-mer frequency, TF over GST control)"
same,binding signal,[2],"1.08 fold enrichment (6-mer frequency, TF over GST control)"
same,binding signal,[3],"1.15 fold enrichment (6-mer frequency, TF over GST control)"
same,binding signal,[4],"1.12 fold enrichment (6-mer frequency, TF over GST control)"
same,binding signal,[5],"1.11 fold enrichment (6-mer frequency, TF over GST control)"
same,binding signal,[6],"1.07 fold enrichment (6-mer frequency, TF over GST control)"
same,binding signal,[7],"1.08 fold enrichment (6-mer frequency, TF over GST control)"
same,binding signal,[8],"1.18 fold enrichment (6-mer frequency, TF over GST control)"
same,binding signal,[9],"1.05 fold enrichment (6-mer frequency, TF over GST control)"
same,binding signal,[10],"1.17 fold enrichment (6-mer frequency, TF over GST control)"
same,binding signal,[11],"1.01 fold enrichment (6-mer frequency, TF over GST control)"
same,binding signal,[12],"1.19 fold enrichment (6-mer frequency, TF over GST control)"
same,binding signal,[13],"1.09 fold enrichment (6-mer frequency, TF over GST control)"
same,binding signal,[14],"1.1 fold enrichment (6-mer frequency, TF over GST control)"
same,binding signal,[15],"1.12 fold enrichment (6-mer frequency, TF over GST control)"
same,binding signal,[16],"1.03 fold enrichment (6-mer frequency, TF over GST control)"
same,binding signal,[17],"1.01 fold enrichment (6-mer frequency, TF over GST control)"
same,binding signal,[18],"1.06 fold enrichment (6-mer frequency, TF over GST control)"
same,binding signal,[19],"1.14 fold enrichment (6-mer frequency, TF over GST control)"
